Experimental findings from PubChem BioAssay AID1508600 (Functional Genomics Laboratory (NCATS/FGL), 2020) are described below.

The whole screen tested about 53,000 sequences, of which about 3,700 (7%) were called active. This is one part of a sample in which actives are shown more often than they occur.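 Rule for the calls: active = gene knockdowns whose robust z-score for IL-1 alpha signal is at least 2 or at most -2, so actives lie on both sides; inactive = the rest.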

The experiment in a line: Components of the Cytosolic LPS Sensing Pathway: Gene Identification via Genome-wide siRNA Screen.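 Note: robust z of the log signal after scaling to non-targeting control siRNA wells of the plate.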 To be noted: RAW264.7 macrophages, IL-1a HTRF, actives lie on both sides, screened at 100 nM (by protocol), cells primed 5 h with Pam3CSK4 first. The essentials:
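Three distinct siRNAs per gene were tested singly at 100 nM in RAW264.7 macrophages. Following Pam3CSK4 priming and 24 hour LipidA transfection, IL-1a secretion was read by HTRF.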
As for “GGAAAAAGGAGGGUUUAGCTT against Tm4sf5”, the z-score was 0.418 (inactive).
On to “GCCAUAUCAACUAGUGCAGTT against Siglech”, for which the z-score was 2.36 (active).
Then GCCAAUCGUAACUUGCUAATT against Arhgap19, with 0.865 (inactive).
Then AUAAGGAUGUCCAUCUUGCTT against Olfr884, with -1.17 (inactive); and GGUUUGGUGUCAGGUGACATT against Olfr1181, with -2.05 (active).
The same measure for GGUAUCAAGGUGAAGUUGATT against Septin1: 0.776 (inactive); for GGAAAUCUCAGAAAUCAAATT against Pmf1: -1.15 (inactive).
On to GCCGUUUACGUUUAUUGUUTT against Cux2, for which the z-score is -0.0356 (inactive).
The same measure for GCCAUAUCAACCGUAUUGGTT against Lzts3: -2.58 (active).
Regarding GCAGCAACAUUCUUUGGAUTT against Adk, the z-score was 0.986 (inactive).
With GGAUUGUGGGUUUAUAUAATT against Olfr835, the z-score was 0.274 (inactive).
With GCAACUUUUAAUUGGUCUATT against Agrn, the z-score was -0.537 (inactive).
With GGGCAAUUAUCUUUGUUAUTT against Olfr589, the z-score is -0.0712 (inactive).
Consider GUUCCACAAAGACCAUCAGTT against Olfr134, for which the z-score was 0.679 (inactive).
As for UGGUUGUAUUAUUCUGUUGTT against Defb38, the z-score was 0.188 (inactive).
On to GGAAGAUGCCAUCUUACACTT against Borcs7, for which the z-score is 2.5 (active).
The same measure for GCUAUUUCUGCCUUUAGUCTT against Scamp5: -0.0682 (inactive); for CCGUUAAGUAGCUGGAAGATT against Ubl4b: 0.488 (inactive).
Consider CGAUAUGAAGCGAAAUAUCTT against Pmpca, for which the z-score was 0.528 (inactive).
Then CCGUGGAAACAGUCCUGAATT against Nudcd1, with 0.646 (inactive); and GCCGCUAGCAUGGUCUAUUTT against Apoa5, with 2.51 (active).
For GACUAAACAGAUCUUCUCUTT against Klra15, the z-score is -0.651 (inactive).
The same measure for GGUGACACCCAGAAUGAGCTT against Htatsf1: 1.81 (inactive); for GGACGAGUCACACUUUGGATT against Cdyl2: -0.328 (inactive); for GGUCCAUUACGUGCGCUUATT against Cage1: -0.00235 (inactive).
The same measure for GGUUUUCUACAGGAGAGACTT against 9430015G10Rik: 1.33 (inactive); for CCCACAGAACCACACAUUCTT against H2-DMa: 3.11 (active); for “GAUUGUCACCACCUUAAGATT against Chchd5”: -0.964 (inactive).
Then GGUUUACAAGAGUUACAGUTT against Brpf1, with 0.493 (inactive); and GGCCAGAUGACCUUGUCAUTT against Sult1e1, with -1.23 (inactive); and “GCACAAUAAAGCUUGUUGCTT against Trmt2a”, with -2.26 (active).
Turning to GCAUCGCUAAGUCCGUCUUTT against Aqp4, the z-score is -0.1 (inactive).
GGACAUAAAACUUUUCAGUTT against Foxf2: the z-score was 1.02 (inactive).
Consider GGGAACAAGUUGAGCUACUTT against Ebp, for which the z-score was -0.0574 (inactive).
The same measure for CGCAGAUAAUAUCUUUGUCTT against Olfr461: 0.389 (inactive); for GAAGCAGAACUUGAGCAAGTT against Phgdh: 2.07 (active); for GCCCAACCUGUCCAUACUUTT against Guca2b: -0.193 (inactive).
Take “GGACAGGUGUCGAUCAAACTT against Zfp280c”: the z-score is 0.0987 (inactive).
As for GGACAUGGUACCACAGGAGTT against Tenm4, the z-score was 0.643 (inactive).
With CCGUUUUUGUGGUUCAGUGTT against Plxdc1, the z-score was 0.0355 (inactive).
Consider CGAGGACUCAAUAGUAGCCTT against Proser3, for which the z-score is -0.678 (inactive).
Consider GGCACUCAGAAAUAUUCAGTT against Nap1l3, for which the z-score is 3.84 (active).
GCGCAAAAGGACCUAUGAGTT against Rela: the z-score was -0.342 (inactive).
The same measure for CGUUGUCAAAAGGACCCAUTT against Pvr: -0.766 (inactive); for GGAUUACGCAGAUUCCAUUTT against Rab22a: -0.474 (inactive).
Regarding GCUCAAGGACUUACGCAACTT against Zfp668, the z-score was -1.61 (inactive).
The same measure for GGAAGAGGAGGAGUACAAGTT against Fnbp1: -0.0804 (inactive).
The same measure for GGGACAACACUCUUUUACUTT against Nab2: 0.696 (inactive); for GGAGACUAUUACCAUACUGTT against P4ha2: -0.991 (inactive).
In the case of GGAAACUUUUGGAAGACUATT against Jmjd6, the z-score is 2.02 (active).
In the case of GGAGACACUCGUCCUUUAUTT against Cyp20a1, the z-score is -1.27 (inactive).
The same measure for GGGCAUAGAUUAGUCUUUATT against Ing2: 1.01 (inactive).
Turning to GGAGAAUCCUGUUUUUUGUTT against Elp4, the z-score is 0.43 (inactive).
The same measure for GGGACACCAAGUUUUCCAUTT against Paqr7: 1.63 (inactive).
Consider CCCACUAAGGAACAAAUUGTT against Tex24, for which the z-score was 0.297 (inactive).
As to GGGAAAGAGUUUUACAAACTT against Ttc22, the z-score is 2.74 (active).
On to CCAGAAGUGAUCGCCUCUUTT against Zfp300, for which the z-score was 1.16 (inactive).
Regarding GGUUAAAUCGAUUUUGCAUTT against Acbd5, the z-score was -0.185 (inactive).
For the sequence GAUGUACGAUCUGGUGGUGTT against Exosc6, the z-score is 2.73 (active).
Then CCCAGGGUACCUCACAUCUTT against Nrp1, with -0.595 (inactive); and GGAGAGGAGUUCUUCAUUCTT against Adamts1, with -1.38 (inactive).
Then GGAGGAAAAGGCUUUUCGATT against Ccdc70, with 1.04 (inactive).
For GGAGAACUCCAGGUUGGCATT against Eaf1, the z-score is -2.03 (active).
Take GAUCUAUCACCGGUACUGCTT against Gys1: the z-score is 0.154 (inactive).
Turning to GCUCUAAAACUGUGUACUCTT against 4930579K19Rik, the z-score was -0.167 (inactive).
As to GCGUGUACAAGGCUAUUCATT against Stk4, the z-score was 1.19 (inactive).
Take GGCCGUUUUUUGGCAUCGUTT against Acss1: the z-score was -1.71 (inactive).
Turning to GGUGAACGAACAUUGGUAUTT against Sorbs3, the z-score is -0.614 (inactive).
The same measure for GGCCUUCGAAAUAAUUCUGTT against Ppp1r14d: -0.605 (inactive).
The same measure for GCUACCAUCUGCUAAUACATT against Smg1: 3.65 (active); for GGCACAAGAUUAUUUAAGUTT against Tmem68: 0.362 (inactive); for CCUUUGAUCAAUUCUGAGUTT against Glb1: -0.554 (inactive).
Then GGAAGAAGUCUGAUACAUCTT against Samd5, with 0.572 (inactive).
For GGAUAUGGAAGAAGUUGUGTT against Olfr1089, the z-score was -2.2 (active).
Then GGAAUUCACAGAUACCGUGTT against Guca1a, with 0.93 (inactive); and GGGAAUUUUUGUGGGUGAATT against Bbs2, with -0.541 (inactive).
For GGUGUUUGUUCGGAAGCUCTT against Pes1, the z-score is -0.345 (inactive).
The same measure for GGUCCAGACAUUUGGAUACTT against Cav2: 0.428 (inactive).
Then CCUGGUGCUUCGUAAUUACTT against Cyp11a1, with -1.03 (inactive).
Then GCGACUUCAGAUUUCAUUATT against Srsf2, with -0.439 (inactive); and GGAAGAAGAUCACCAUCAUTT against Ifi204, with -2.64 (active); and CGGCUAAAUGCAAGUAAAGTT against Rgma, with -1.07 (inactive).
GGGUUUUCGGGAGAUCUGUTT against Ltbp4: the z-score is -0.44 (inactive).
Then GGGCAGUUUUACAAAUGUUTT against Fbxw8, with 0.985 (inactive); and CCGGAAGCUAUUGACCAUUTT against Tmem11, with 3.21 (active).
Consider CGAGAUCAUCUCAAAUAUCTT against Man2a1, for which the z-score was -0.0408 (inactive).
As for GGAACAAGUUUGUGCUUUCTT against Cpd, the z-score was 0.728 (inactive).
In the case of “GGAAAUUUUGAACCUGACATT against Setd3”, the z-score was 0.125 (inactive).
The same measure for GGUAAUCGUGUAUUCAUAUTT against Dph5: -0.327 (inactive).
GGCUCUAACUAUUAUGUGCTT against Psmc4: the z-score is -2.9 (active).
For the sequence GGCUAAAGAAUAAAGAUCCTT against Cadm2, the z-score was 1.66 (inactive).
For the sequence GCUCAUCGUGUUUUCAACCTT against Cbr3, the z-score is -0.034 (inactive).
Then GGCGAACAUGCACUUUCACTT against Gramd3, with -1.28 (inactive); and CCAAAGAUACCAUAGGAUUTT against Zc3h12a, with 1.05 (inactive); and GCCUCUAUAUCUUUCACUGTT against Olfr1209, with -2.16 (active).
Then GGAAUAAGGAAGUUAUUGGTT against Olfr706, with -0.356 (inactive); and GGGUGUCUUCAACAAGUACTT against Dnttip1, with -1.71 (inactive); and GCACCUGACAGAUACUUCCTT against Ints4, with -2.1 (active).
The same measure for GCAUUCAGAAAUUGAGGGUTT against Sin3b: -0.0974 (inactive); for CCAGAAAACUCAGUUUGAATT against Magi3: 0.518 (inactive).
Consider GCCAUGAAUCCUAUCCGCATT against Ephb3, for which the z-score is -0.967 (inactive).
With CCAAGUUUUCAAAACAAACTT against Aqp3, the z-score is -0.0587 (inactive).
The same measure for GCUCCUGGGAUACGUAUUATT against Abhd16a: -2 (active); for GGAGAACUGAAGAAUCCAATT against Med11: 1.78 (inactive); for GGAUUCAAGGAAGGCCUUCTT against Myl7: -0.146 (inactive).
For the sequence GGGCUAAAUUAAGCUUCUATT against Sowahd, the z-score is -0.707 (inactive).
The same measure for GGCUUUUCGUUGUAAAUCATT against 9930111J21Rik2: 0.735 (inactive).
